Test results taken from paper doi:10.1101/2024.03.05.583629.

What follows are sequences tested against pT7_6His-AlfaTag-HOXD13 (human, UniProt P35453 263-343) (assay: PADIT-seq). Conditions: dsDNA, one strand shown.
Chain of pT7_6His-AlfaTag-HOXD13 (P35453 263-343): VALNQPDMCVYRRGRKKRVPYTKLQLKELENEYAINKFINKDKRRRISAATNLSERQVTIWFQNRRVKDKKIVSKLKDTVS
With “CTCGAGGATATCAAGATCTGGCCTCGGCTCTCTAAAAGGAACCTCTAGCTAGCCGACTCACTATAGGGATAATCGCCCTGAGCAAAGACC” the binding signal was 0.412 ± 0.105 log2FC.
“CTCGAGGATATCAAGATCTGGCCTCGGCCATTTAAAAGGAACCTCTAGCTAGCCGACTCACTATAGGGATAATCGCCCTGAGCAAAGACC” showed a binding signal of 2.3 ± 0.0841 log2FC.
“CTCGAGGATATCAAGATCTGGCCTCGGCCTTTTAGCTGGAACCTCTAGCTAGCCGACTCACTATAGGGATAATCGCCCTGAGCAAAGACC” showed a binding signal of -0.366 ± 0.11 log2FC.
Sequence “CTCGAGGATATCAAGATCTGGCCTCGGCCTGTTAAAAGGAACCTCTAGCTAGCCGACTCACTATAGGGATAATCGCCCTGAGCAAAGACC” has a binding signal of 2.25 ± 0.0806 log2FC.
“CTCGAGGATATCAAGATCTGGCCTCGGCATTTTAGACGGAACCTCTAGCTAGCCGACTCACTATAGGGATAATCGCCCTGAGCAAAGACC” gave a binding signal of -0.141 ± 0.116 log2FC.
“CTCGAGGATATCAAGATCTGGCCTCGGCTTTTTATGCGGAACCTCTAGCTAGCCGACTCACTATAGGGATAATCGCCCTGAGCAAAGACC” was tested, and the binding signal was 2.03 ± 0.081 log2FC.
With “CTCGAGGATATCAAGATCTGGCCTCGGCTTCGTAAAAGGAACCTCTAGCTAGCCGACTCACTATAGGGATAATCGCCCTGAGCAAAGACC” the binding signal was 1.86 ± 0.0804 log2FC.
Work on “CTCGAGGATATCAAGATCTGGCCTCGGCGCGCCGGCGGGAACCTCTAGCTAGCCGACTCACTATAGGGATAATCGCCCTGAGCAAAGACC” yielded a binding signal of -1.04 ± 0.18 log2FC.
With “CTCGAGGATATCAAGATCTGGCCTCGGCGTTTTAGTAGGAACCTCTAGCTAGCCGACTCACTATAGGGATAATCGCCCTGAGCAAAGACC” the binding signal was 1.61 ± 0.098 log2FC.
“CTCGAGGATATCAAGATCTGGCCTCGGCATTTTATGCGGAACCTCTAGCTAGCCGACTCACTATAGGGATAATCGCCCTGAGCAAAGACC” showed a binding signal of 2.23 ± 0.0779 log2FC.
For “CTCGAGGATATCAAGATCTGGCCTCGGCGGACTAAAAGGAACCTCTAGCTAGCCGACTCACTATAGGGATAATCGCCCTGAGCAAAGACC”, the binding signal was -0.896 ± 0.106 log2FC.
Sequence “CTCGAGGATATCAAGATCTGGCCTCGGCTCGTTAAAAGGAACCTCTAGCTAGCCGACTCACTATAGGGATAATCGCCCTGAGCAAAGACC” has a binding signal of 3.05 ± 0.0768 log2FC.
“CTCGAGGATATCAAGATCTGGCCTCGGCATGTTAAAAGGAACCTCTAGCTAGCCGACTCACTATAGGGATAATCGCCCTGAGCAAAGACC” was tested, and the binding signal was 1.48 ± 0.0814 log2FC.
In the case of “CTCGAGGATATCAAGATCTGGCCTCGGCCTTTTAGTCGGAACCTCTAGCTAGCCGACTCACTATAGGGATAATCGCCCTGAGCAAAGACC”, the binding signal is reported as -0.369 ± 0.0988 log2FC.
Sequence “CTCGAGGATATCAAGATCTGGCCTCGGCCGGGTAAAAGGAACCTCTAGCTAGCCGACTCACTATAGGGATAATCGCCCTGAGCAAAGACC” has a binding signal of -0.304 ± 0.0906 log2FC.
“CTCGAGGATATCAAGATCTGGCCTCGGCCCATTAAAAGGAACCTCTAGCTAGCCGACTCACTATAGGGATAATCGCCCTGAGCAAAGACC” gave a binding signal of 2.92 ± 0.0908 log2FC.
“CTCGAGGATATCAAGATCTGGCCTCGGCGGTCTAAAAGGAACCTCTAGCTAGCCGACTCACTATAGGGATAATCGCCCTGAGCAAAGACC” gave a binding signal of -0.664 ± 0.0879 log2FC.
Sequence “CTCGAGGATATCAAGATCTGGCCTCGGCTGTTTAAAAGGAACCTCTAGCTAGCCGACTCACTATAGGGATAATCGCCCTGAGCAAAGACC” has a binding signal of 1.97 ± 0.0666 log2FC.
“CTCGAGGATATCAAGATCTGGCCTCGGCATTTTATTAGGAACCTCTAGCTAGCCGACTCACTATAGGGATAATCGCCCTGAGCAAAGACC” was tested, and the binding signal was 3.28 ± 0.0692 log2FC.
Sequence “CTCGAGGATATCAAGATCTGGCCTCGGCTGGATAAAAGGAACCTCTAGCTAGCCGACTCACTATAGGGATAATCGCCCTGAGCAAAGACC” has a binding signal of -0.165 ± 0.087 log2FC.
Work on “CTCGAGGATATCAAGATCTGGCCTCGGCCGCTAACGCGGAACCTCTAGCTAGCCGACTCACTATAGGGATAATCGCCCTGAGCAAAGACC” yielded a binding signal of -0.899 ± 0.132 log2FC.
“CTCGAGGATATCAAGATCTGGCCTCGGCCTCCTAAAAGGAACCTCTAGCTAGCCGACTCACTATAGGGATAATCGCCCTGAGCAAAGACC” showed a binding signal of 0.715 ± 0.108 log2FC.
For “CTCGAGGATATCAAGATCTGGCCTCGGCATTTTAGGAGGAACCTCTAGCTAGCCGACTCACTATAGGGATAATCGCCCTGAGCAAAGACC”, the binding signal was 1.62 ± 0.0831 log2FC.
For “CTCGAGGATATCAAGATCTGGCCTCGGCGCACTAAAAGGAACCTCTAGCTAGCCGACTCACTATAGGGATAATCGCCCTGAGCAAAGACC”, the binding signal was 0.431 ± 0.0748 log2FC.
With “CTCGAGGATATCAAGATCTGGCCTCGGCTTTTTAGTAGGAACCTCTAGCTAGCCGACTCACTATAGGGATAATCGCCCTGAGCAAAGACC” the binding signal was 1.62 ± 0.0952 log2FC.
Work on “CTCGAGGATATCAAGATCTGGCCTCGGCGCTATAAAAGGAACCTCTAGCTAGCCGACTCACTATAGGGATAATCGCCCTGAGCAAAGACC” yielded a binding signal of 2.83 ± 0.0721 log2FC.
Sequence “CTCGAGGATATCAAGATCTGGCCTCGGCATTTTACAAGGAACCTCTAGCTAGCCGACTCACTATAGGGATAATCGCCCTGAGCAAAGACC” has a binding signal of 3.41 ± 0.0871 log2FC.
“CTCGAGGATATCAAGATCTGGCCTCGGCTTCATAAAAGGAACCTCTAGCTAGCCGACTCACTATAGGGATAATCGCCCTGAGCAAAGACC” was tested, and the binding signal was 2.49 ± 0.0838 log2FC.
With “CTCGAGGATATCAAGATCTGGCCTCGGCAACTGGGCGGGAACCTCTAGCTAGCCGACTCACTATAGGGATAATCGCCCTGAGCAAAGACC” the binding signal was -0.923 ± 0.12 log2FC.
“CTCGAGGATATCAAGATCTGGCCTCGGCATTTTAATTGGAACCTCTAGCTAGCCGACTCACTATAGGGATAATCGCCCTGAGCAAAGACC” gave a binding signal of 2.74 ± 0.0827 log2FC.
Work on “CTCGAGGATATCAAGATCTGGCCTCGGCATTTTATGAGGAACCTCTAGCTAGCCGACTCACTATAGGGATAATCGCCCTGAGCAAAGACC” yielded a binding signal of 3.3 ± 0.0767 log2FC.
“CTCGAGGATATCAAGATCTGGCCTCGGCGCGTGGCCGGGAACCTCTAGCTAGCCGACTCACTATAGGGATAATCGCCCTGAGCAAAGACC” showed a binding signal of -1.04 ± 0.14 log2FC.
“CTCGAGGATATCAAGATCTGGCCTCGGCCGCGTAAAAGGAACCTCTAGCTAGCCGACTCACTATAGGGATAATCGCCCTGAGCAAAGACC” gave a binding signal of 1.44 ± 0.0853 log2FC.
Work on “CTCGAGGATATCAAGATCTGGCCTCGGCATTTTACATGGAACCTCTAGCTAGCCGACTCACTATAGGGATAATCGCCCTGAGCAAAGACC” yielded a binding signal of 2.14 ± 0.0807 log2FC.
Work on “CTCGAGGATATCAAGATCTGGCCTCGGCCTTTTATTGGGAACCTCTAGCTAGCCGACTCACTATAGGGATAATCGCCCTGAGCAAAGACC” yielded a binding signal of 3.44 ± 0.0778 log2FC.
For “CTCGAGGATATCAAGATCTGGCCTCGGCCAGTTAAAAGGAACCTCTAGCTAGCCGACTCACTATAGGGATAATCGCCCTGAGCAAAGACC”, the binding signal was 2 ± 0.0881 log2FC.
For “CTCGAGGATATCAAGATCTGGCCTCGGCGTTTTACCCGGAACCTCTAGCTAGCCGACTCACTATAGGGATAATCGCCCTGAGCAAAGACC”, the binding signal was -0.0427 ± 0.101 log2FC.
“CTCGAGGATATCAAGATCTGGCCTCGGCCAGCTAAAAGGAACCTCTAGCTAGCCGACTCACTATAGGGATAATCGCCCTGAGCAAAGACC” was tested, and the binding signal was -0.419 ± 0.146 log2FC.
